# ALDH1A1 inh: qHTS Assay for Inhibitors of Aldehyde Dehydrogenase 1 (ALDH1A1) | Aldehyde dehydrogenase 1A1 (Homo sapiens), P00352 | Purified ALDH1A1, NADH fluorescence, propionaldehyde substrate | Potency, µM (titrated, usually from 75.3 µM), for inactives: top-dose activity, negative = inhibition, hits mostly inhibitors | 220,000 tested, 7.3% active | AID 1030, 2008;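 further: plate controls were no enzyme wells and a reference inhibitor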
# Target sequence (P00352 whole entry, looked up): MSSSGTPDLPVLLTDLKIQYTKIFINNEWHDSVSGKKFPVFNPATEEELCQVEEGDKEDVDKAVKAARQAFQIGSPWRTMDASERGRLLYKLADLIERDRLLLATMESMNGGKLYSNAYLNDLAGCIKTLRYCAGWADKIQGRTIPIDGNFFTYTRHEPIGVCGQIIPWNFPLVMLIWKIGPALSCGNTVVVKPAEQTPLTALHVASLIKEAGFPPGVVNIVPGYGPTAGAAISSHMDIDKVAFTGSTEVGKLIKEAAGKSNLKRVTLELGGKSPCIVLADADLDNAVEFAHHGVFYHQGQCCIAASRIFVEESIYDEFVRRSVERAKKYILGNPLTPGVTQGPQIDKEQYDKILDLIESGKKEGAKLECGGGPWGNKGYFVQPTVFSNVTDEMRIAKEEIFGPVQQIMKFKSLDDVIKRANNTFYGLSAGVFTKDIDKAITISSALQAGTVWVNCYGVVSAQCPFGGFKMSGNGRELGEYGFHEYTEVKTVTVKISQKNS
# KinaseGlo FLuc: Counterscreen for Luciferase (Kinase-Glo TM) Inhibition | Kinase-Glo luciferase, ATP luminescence, 8 min | Potency, µM (highest dose often 38.3 µM), without a hit: at the top dose activity change, negative = inhibition, usual class: inhibitors | 200,000 tested, 0.28% active | Luciferin 4-monooxygenase (Photuris pensylvanica), Q27757 | AID 1379, 2008; active means well fitted curve in the direction sought with a large enough effect; inconclusive means small, poorly fitted or top-dose-only effect, or another doubt; inactive means no such curve, though single readings can be large; an effect the other way counts as inactive or inconclusive; further: nearly all actives have a fitted effect of over 60% in size
#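 Compound is pinned into ATP-containing buffer (10 uM ATP, imidazole pH 7.2, 7 mM MgCl2). Kinase-Glo luciferase reagent is then added. Light output is recorded following an 8-min room-temperature incubation.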
# IMPase Li inh: qHTS Assay for Identifying the Cell-Membrane Permeable IMPase Inhibitors: Potentiation with Lithium. CHO-M1 cells, IP1 TR-FRET (IP-One), carbachol + lithium. Potency, µM (top dose mostly 59.4 µM), inactives show at the top dose activity, negative = IMPase inhibition, usual class: inhibitors. 210,000 tested, 0.35% active. AID 1457, 2008; active means well fitted curve in the direction sought with a large enough effect; inconclusive means small, poorly fitted or top-dose-only effect, or another doubt; inactive means no such curve, though single readings can be large; an effect the other way counts as inactive or inconclusive;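 further: IP1 builds up when IMPase is blocked and the TR-FRET signal falls; plate controls were basal vehicle for no effect and high inhibitor control for full effect; nearly all actives have a fitted effect of over 50% in size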
#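 Test compounds were applied to CHO-M1 cells previously cultured for 16–30 h at 2000 per well. A small lithium amount accompanied them; after 30 min at 37C, IP1 was quantified by TR-FRET.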
# HPGD block: qHTS Assay for Inhibitors of HPGD (15-Hydroxyprostaglandin Dehydrogenase); 15-hydroxyprostaglandin dehydrogenase [NAD(+)] (Homo sapiens), P15428; purified HPGD, NADH fluorescence kinetic, PGE2 substrate; Potency, µM, for inactives: at the top dose activity change, negative = inhibition, most hits filed as inhibitors; 150,000 tested, 4.3% active
# Target sequence (P15428 whole entry, looked up): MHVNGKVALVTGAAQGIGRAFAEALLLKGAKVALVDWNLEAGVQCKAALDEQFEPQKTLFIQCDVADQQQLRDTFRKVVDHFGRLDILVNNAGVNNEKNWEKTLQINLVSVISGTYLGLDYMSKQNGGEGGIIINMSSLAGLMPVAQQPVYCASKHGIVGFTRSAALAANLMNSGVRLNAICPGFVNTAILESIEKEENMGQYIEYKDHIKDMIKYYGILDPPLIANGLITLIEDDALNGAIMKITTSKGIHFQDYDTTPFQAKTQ
#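 20 nM HPGD preincubated 15 min at room temperature with compound in 50 mM Tris-HCl pH 8, 0.01% Tween 20. Started with 1 mM NAD+ and 30 uM prostaglandin E2; NADH fluorescence (360/450 nm) read 5 times over 30-s intervals, last minus first.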
# LMNA splice mod: qHTS Assay for Modulators of Lamin A Splicing | AID 1487, 2009 | HeLa LMNA splicing GFP/RFP minigene ratio, 48 h | 200,000 tested, 0.01% active | Potency, µM (doses to about 46.1 µM), inactives show top-dose ratio change, negative = inhibition, most hits filed as inhibitors; active means well fitted inhibition curve with a large enough effect in the signal ratio, with a control signal flat, not every such curve was filed as active; inconclusive means small, poorly fitted or top-dose-only effect, or effect the other way, or a change in a side signal; the % refers to the signal ratio
#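 S3 HeLa stable clones carrying a lamin A-EGFP splicing minigene plus DsRed2 were seeded at 600 cells/well in Opti-MEM with 2% FBS, pin-dosed and incubated 48 h at 37°C. Acumen cytometry (488 nm) gave the GFP/RFP total-intensity ratio.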
# Numbers without * were called inactive; ? = inconclusive; . = no result given; ! = not active in a repeat; [ ] = dose if it differs, or a comment. Sampled rows, rich in hits. Any-hit rate of the full collection: about 9%. Unless noted, the call rests on the fitted dose curve; in most records, active means well fitted inhibition curve with a large enough effect (not every such curve was filed as active); inconclusive means small, poorly fitted or top-dose-only effect, or another doubt; inactive means no such curve, though single readings can be large or run the other way. Unless noted, on the % scale 0 is the no-effect control and ±100 the full control effect; potency means the concentration at half of the fitted maximal effect.
SMILES,ALDH1A1 inh,KinaseGlo FLuc,IMPase Li inh,HPGD block,LMNA splice mod
CCCCc1nc2c(c3c1C[C@H](C)OC3)CN(C(=O)c1cccnc1)CC2,6.4%[13.5 µM],-3.3%[7.66 µM],9.4%,-18.5%,?
CCOC(=O)Nc1sc2nc(C)cc(C)c2c1-n1cccc1,?,10.5%,22.3%[38.3 µM],-19.9%,-11.4%
C[C@H]1CCCC=CC2C[C@H](OC(=O)CN(C)C)C[C@@H]2[C@@H](O)/C=C\C(=O)O1 (stereo partly drawn),-7.9%[13.5 µM],-2.7%[7.66 µM],5.9%,0.6%,.
O=C(COC(=O)CCCNC(=O)c1ccc(Cl)cc1)NCc1ccccc1Cl,4.47µM*,4.3%,46.3%[38.3 µM],?,14.8%
CCC(C)C(=O)OC1C2CC3=C4CC(=O)OC(c5ccoc5)[C@]4(C)CCC3[C@@](C)(C2=O)C(CC(=O)OC)C1(C)C (stereo partly drawn),-12.1%,-2.7%,18.0%,-9.5%,.
O=C(O)CSc1nc2c(cnn2-c2ccccc2)c(=O)n1-c1ccc(Br)cc1,-5.7%,-2.4%,-10.5%,14.1µM*,-5.8%
COCCN(C(=O)CSc1nncn1-c1ccccc1)c1c(N)n(Cc2ccccc2)c(=O)[nH]c1=O,13.7%,0.5%,1.6%,-9.8%,8.2%
O=[N+]([O-])c1cccc(Cl)c1,25.1µM*,.,7.2%,-7.2%,.
CNc1nc(N)c(C(=O)Nc2cc(C)on2)s1,-1.5%,-7.2%,16.1%,.,.
CC(SC#N)C(=O)C12CC3CC(CC(C3)C1)C2 (stereo not drawn),8.91µM*,-1.6%,4.9%,.,.
CCCOC(=O)c1c(NC(=O)C2C3C=CC(C3)C2C(=O)O)sc2c1CCC(C)C2 (stereo not drawn),10µM*,-0.9%,-2.5%,.,.
COc1ccc(N(CC(=O)NCCC2=CCCCC2)S(=O)(=O)c2ccccc2)c(OC)c1,?,0.1%,21.1%,.,10.6%[46 µM]
COC(=O)CCn1nc(-c2ccc(C)cc2)c2ccccc2c1=O,-12.8%,-0.4%,7.6%,.,13.6%[46 µM]
COc1cc(NC(=O)CSc2nc3[nH]ncc3c(=O)n2-c2ccccc2C)cc(OC)c1OC,?,1.2%,4.8%,-8.2%,?
COc1cc(C(C2=C(O)CC(C)(C)CC2=O)C2C(=O)CC(C)(C)CC2=O)cc(OC)c1OC (stereo not drawn),?,1.9%,3.1%,.,.
NC(=O)C[C@@H](N)c1nn[nH]n1,4.1%[13.5 µM],-3.1%[7.66 µM],-4.1%,-5.1%,.
CC[n+]1ccccc1/C=C/c1ccc(N(C)C)cc1,?,-9.7%,32.4%,.,.
Cc1oc(S(=O)(=O)N(C)C)cc1C(=O)Nc1ccc(F)cc1,-8.8%,.,.,.,16.0%[46 µM]
Cc1ccc(-n2c(-c3ccccc3)c[nH]c2=S)cc1,2.5%,.,-2.8%,.,.
O=C1C(=C2CCCCC2)SC(=S)N1Cc1ccco1,17.8µM*,-1.8%,12.6%[38.3 µM],?,-13.2%
Cc1cc(C)nc(NS(=O)(=O)c2ccc(NC(=O)CN3C(=O)C4CC=CCC4C3=O)cc2)n1 (stereo not drawn),31.6µM*,1.3%,11.2%,.,.
COc1cc2oc(=O)c3c(c2cc1OCC(=O)c1c(C)n(C)c2ccccc12)CCCC3,?,-1.0%,10µM*,?,?
CC1CN(C(=O)c2ccc3c(c2)OCO3)CC(C)O1 (stereo not drawn),13.3%,-5.2%,17.0%[38.3 µM],25.1µM*,-2.5%
CCCCCCCC/C=C\CCCCCCCCOC[C@H](COP(=O)([O-])OCC[N+](C)(C)C)OC(C)=O,7.1%,0.7%,0.6%,-8.6%,.
O=C1c2ccccc2C(Nc2ccc(S(=O)(=O)N3CCOCC3)cc2)N1c1cccnc1 (stereo not drawn),6.3%,-3.5%,-0.7%[38.3 µM],-6.1%,-3.8%
SMILES,ALDH1A1 inh,KinaseGlo FLuc,IMPase Li inh,HPGD block,LMNA splice mod
S=c1[nH]nc(-c2ccncc2)n1/N=C/C(Cl)=C\c1ccccc1,-14.2%,1.3%,22.6%,.,-12.2%[46 µM]
COc1ccc(Nc2nc(N/N=C/c3ccc(N(C)C)cc3)nc(C)c2[N+](=O)[O-])cc1,7.94µM*,-2.7%,10.3%,-10.5%,-8.9%
Cc1ccccc1-n1c(=O)/c(=C\c2ccco2)s/c1=C(/C#N)C(=O)Nc1ccccc1,20µM*,-1.1%,1.7%[38.3 µM],-13.7%,4.5%
C=C[C@@H](C1=CC(=O)C(OC)=C(OC)C1=O)c1ccccc1,-10.1%,3.0%,45.8%,20µM*,.
CCOC(=O)c1c(N2C(=O)C3C4C=CC(O4)C3C2=O)sc2c1CCCC2 (stereo not drawn),2.24µM*,-3.4%,-11.9%[38.3 µM],15.8µM*,-11.0%
O=S(=O)(Cc1ccccc1)N1CCc2ccccc21,?,4.8%,5.4%,-1.4%,-9.7%
CCC(=O)OCC(=O)c1cc(C)n(-c2ccc(Br)cc2)c1C,-5.2%,-6.1%,-1.8%,.,-0.8%[46 µM]
COc1ccc2ccccc2c1C(=O)/C=C\c1ccoc1,20µM*,-5.8%,-11.4%,?,?
Cc1cccc(CN2C(=O)N(c3ccc(C(C)C)cc3)S(=O)(=O)c3ccccc32)c1,.,.,.,.,8.0%[46 µM]
O=C(Cc1cccs1)NCc1ccccc1,3.7%,-2.5%,2.9%[38.3 µM],20µM*,-1.4%
N#CC1=C(SCC(=O)Nc2cccc3cccnc23)NC(=O)C(C#N)C12CCCCC2 (stereo not drawn),8.91µM*,-0.2%,10.6%[38.3 µM],-12.8%,?
Cc1cccc(C)c1NC(=S)NNc1ncc(C(F)(F)F)cc1Cl,?,-2.5%,23.1%[38.3 µM],-5.2%,6.6%
O=C(CN1CCN(c2ccc(C(F)(F)F)cn2)CC1)NCc1ccc2c(c1)OCO2,?,.,.,.,-8.7%[46 µM]
O=C(OC1CCOC1=O)c1cccc(S(=O)(=O)N2CCc3ccccc3C2)c1 (stereo not drawn),12.6µM*,10.5%,9.0%,.,3.5%[46 µM]
CCCN1C(=O)c2cc(C(=O)Nc3ccc(OC)cc3OC)ccc2C1Nc1ccc(OC)cc1OC (stereo not drawn),25.1µM*,.,13.6%,.,.
CN(C)/C=C/C(=O)c1cccc(Cl)c1,?,-1.8%,-7.5%,25.1µM*,-15.0%
Cn1cccc1C(=O)C(=O)Nc1cc(Cl)cc(Cl)c1,?,11.2µM*,14.1µM*,?,-5.0%
O=c1c(O)c(-c2cccc(O)c2)oc2ccccc12,?,0.1%,19.8%,28.2µM*,.
O=C(CN1C(=O)/C(=C\c2cccc(Cl)c2)Oc2ccccc21)N1CCN(c2ccccn2)CC1,?,-2.1%,-3.0%,.,.
CCOC(=O)c1cc(S(=O)(=O)N2CCN(c3cc(C)ccc3C)CC2)[nH]n1,.,.,.,.,-13.9%[46 µM]
COc1ccccc1CNC(=O)c1ccc(N2CCCC2)c(NC(=O)NCc2ccc(C)cc2)c1,.,.,.,.,21.7%[46 µM]
O=[N+]([O-])c1ccc(O)c(/C=N/n2cnnc2)c1,20µM*,3.3%,-0.1%,-17.6%,-13.5%
O=C(Nc1ccccc1)N1CCC2(CC1)CCN(S(=O)(=O)c1ccccc1)CC2,12.5%,-2.3%,-5.1%,-7.6%,.
CC1(C)Cc2c(sc3[nH]c(=S)n(Cc4ccco4)c(=O)c23)CO1,5.01µM*,-4.6%,3.55µM*,22.4µM*,?
O=C(NC(=S)NC(=O)c1ccccc1F)c1ccccc1F,2µM*,-1.7%,13.1%,12.6µM*,-2.5%
CC1(C)CC(=O)C(C=NCc2ccccn2)=C(O)C1,-10.6%,-2.0%,-2.4%[38.3 µM],-9.7%,13.8%
